# Screens as filed in PubChem BioAssay.
# HepG2 tox = HepG2 cytotoxicity, counter-screen for TGF-b inhibitors; HepG2 CAGA-GFP viability, ATP luminescence, 18 h; AID 588856; Potency, µM (top dose mostly 46.1 µM), for the others: at the highest dose activity change, negative = cytotoxicity, actives largely listed as cytotoxic; 410,000 tested, 0.76% active
#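 HepG2 CAGA-GFP cells (1000/well, DMEM with 1% FBS) received compound, then TGF-beta at 500 pg/mL final, and were incubated 18 hours at 37 degrees C. Viability was read by CellTiter-Glo luminescence. Media-only wells were set as complete cell-killing and DMSO as no toxicity.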
# DT40 TDP1 no CPT = qHTS for Inhibitors of human tyrosyl-DNA phosphodiesterase 1 (TDP1): qHTS in cells in absence of CPT | Potency, µM (titrated, usually from 46.2 µM), for the others: top-dose activity change, negative = growth inhibition, actives largely listed as inhibitors | AID 686978, 2013 | 420,000 tested, 15% active | DT40 Tdp1-/- hTDP1 cells, no CPT, ATP luminescence, 48 h; note: % is set by controls: 0 for no effect and ±100 for the full control effect; nearly all actives have a fitted effect of over 55% in size
#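 Chicken DT40 Tdp1-/- cells stably complemented with human TDP1 were seeded at 400 cells/well with DMSO in place of 20 nM camptothecin. After compound pinning, cells grew at least 48 hr at 37 °C; viability read by CellTiter-Glo luminescence.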
# TDP1 cell CPT = DT40-hTDP1 cell growth loss with CPT | chicken DT40 Tdp1-/-;hTDP1 cells + 20 nM CPT, ATP luminescence, 48 h | 420,000 tested, 12% active | Potency, µM (titrated, usually from 46.2 µM), for inactives: top-dose activity change, negative = growth inhibition, actives largely listed as inhibitors; note: % is set by controls: 0 for no effect and ±100 for the full control effect; nearly all actives have a fitted effect of over 55% in size
#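 Chicken DT40 Tdp1-/- cells complemented with human TDP1, 400 cells/well, exposed to compounds plus 20 nM camptothecin for at least 48 h at 37 C; viability read as ATP content by CellTiter-Glo luminescence.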
# ATXN2 expr inh = inhibitors of ATXN2 expression; HEK-293 ATXN2-luciferase reporter, luminescence, 24 h; 360,000 tested, 0.72% active; Potency, µM (titrated, usually from 57 µM), without a hit: at the top dose activity change, negative = inhibition, most hits filed as inhibitors; AID 1745845; note: % is set by controls: 0 for no effect and ±100 for the full control effect; nearly all actives have a fitted effect of over 55% in size
#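 qHTS (up to 57 uM final) was run with 24 h compound exposure of reporter cells at 37 °C. Each well was multiplexed: SteadyGlo luminescence measured ATXN2-luciferase expression after a fluorogenic Gly-Phe-AFC viability readout (25 uM final).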
# TGFb SMAD3 inh = inhibitors of TGF-b signaling; 410,000 tested, 1.2% active; Potency, µM (doses to about 46.1 µM), inactives show at the highest dose activity, negative = inhibition, usual class: inhibitors; HepG2 CAGA-GFP TGF-b/SMAD3 reporter, GFP fluorescence, 18 h; TGF-beta stimulated, 500 pg/mL final; note: % is set by controls: 0 for no effect and ±100 for the full control effect; nearly all actives have a fitted effect of over 65% in size
#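 Inhibition of TGF-beta-driven CAGA-GFP reporter expression in HEPG2 cells is measured by cellular GFP fluorescence after 18 h stimulation with 500 pg/mL recombinant TGF-beta in 1% FBS medium at 37 degrees C.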
# S2 tox = cell viability loss in ATXN counter-screen; 400,000 tested, 0.49% active; Potency, µM (titrated, usually from 56.7 µM), actives largely listed as cytotoxic; S2 cells (HEK-293 line with an ATXN2-luciferase reporter) viability, CellTiter-Fluor protease fluorescence, 24 h; note: nearly all actives have a fitted effect of over 40% in size
# Numbers without * were called inactive; i = inactive; ? = inconclusive; . = no result given; ! = a repeat was not active. Most compounds without a hit are left out; they make up all but 17% or so of the library. Calls come from the whole dose curve; as a rule, active = well fitted curve in the direction sought with a large enough effect; inconclusive = small, poorly fitted or top-dose-only effect, or another doubt; inactive = no such curve, though single readings can be large; an effect the other way counts as inactive or inconclusive. Potency is the fitted concentration of half-maximal effect.
SMILES,HepG2 tox,DT40 TDP1 no CPT,TDP1 cell CPT,ATXN2 expr inh,TGFb SMAD3 inh,S2 tox
C#CCOCCOCCOCCNc1nc(N2CCN(C(=O)CCCCCCCCCCNC(=O)[C@H](CCCCN)n3cc(CCO)nn3)CC2)nc(N2CCN(C(=O)CCCCCCCCCCNC(=O)[C@@H]([C@H](C)O)n3cc(C)nn3)CC2)n1,-1.7%,?,?,-6.1%,-24.4%,?
Cc1ccccc1CN1[C@@H](CC2CCCCC2)COCCS1(=O)=O,11.2µM*!,12.6µM*,?,-33.2%,11.2µM*,?
Cc1ccc(NC(=O)CN2C(=O)CCSc3ccc(S(=O)(=O)N4CCCC4)cc32)cc1C,-17.3%,?,?,9.4%,?,i
COc1ccc2[nH]cc(CCNC(=O)Nc3cc(C)cc(C)c3)c2c1,4.3%,-2.8%,-3.8%,-30.6%,-17.0%,?
CCOC(=O)c1c(C)n(CCOc2ccccc2)c2ccc(O)cc12,4.3%,2.5%,4.0%,24.6%,?,i
COc1ccccc1NC(=O)Cn1c(=O)n(Cc2ccco2)c(=O)c2oc3ccccc3c21,-14.8%,14.6µM*,?,-0.1%,14.4%,i
O=C(Cc1ccc(NC(=O)C2CCN(C(=O)CCc3ccccc3)CC2)cc1)Nc1ccc(C(=O)N2CCOCC2)cc1,-24.5%,16.4µM*,?,6.3%,-11.5%,i
COc1ccccc1CC(=O)N1CCCC(CCC(=O)NCc2ccccc2F)C1 (configuration not stated),-25.6%,-26.5%,?,-20.6%,-0.1%,i
Cc1cc(C(=O)N2CCCC(C(=O)c3cccc4ccccc34)C2)nc(C)n1 (configuration not stated),-1.2%,?,?,.,2.7%,i
O=C(NCCCCc1ccccc1)NC[C@@H]1CC[C@@H](Cc2ccc(-c3ccccc3)cc2)O1,-26.1%,14.6µM*,16.4µM*,0.0%,?,i
CC(=O)Nc1cccc(CCc2nc3ccccc3[nH]2)c1,-3.4%,18.4µM*,?,30.1%,-0.4%,i
Cc1nc(N2CCN(c3ccccn3)CC2)c2c(C)c(C(=O)Nc3ccc(F)cc3Cl)sc2n1,-40.9%,20.6µM*,23.1µM*,.,-13.9%,?
Cc1ccc(N(Cc2cc(=O)[nH]c3ccccc23)C(=O)CCl)c(C)c1,22.4µM*,14.6µM*,14.6µM*,?,17.8µM*,?
CCCOC(=O)C(C)n1cnc2scc(-c3ccc(C)cc3)c2c1=O (configuration not stated),8.5%,-0.1%,?,.,-0.7%,i
CCNC(=S)N1N=C2c3ccccc3CCC2C1c1ccc(F)cc1 (configuration not stated),6.3%,23.1µM*,?,-13.1%,?,i
Cc1ccn2c(-c3csc(NCc4ccccc4)n3)c(C)nc2c1,-22.3%,14.6µM*,?,?,?,?
O=C(CSc1nc2ccccc2n1Cc1ccccc1)N1CCN(c2ccc(F)cc2)CC1,1.7%,-22.8%,-13.7%,10.3%,-3.9%,i
Cc1ccc(S(=O)(=O)N2CCC(C(=O)OCC(=O)N3CC(C)CC(C)C3)CC2)cc1C (configuration not stated),1.3%,-14.8%,-14.1%,10.6%,55.8%,i
Cc1ccc(NC(=O)C(=O)NCC2OCCc3ccccc32)cc1 (configuration not stated),17.1%,2.2%,-24.8%,5.8%,18.2%,i
O=C(CN1C(=O)NC(c2ccc(F)cc2)C1=O)NC1CCCCC1 (configuration not stated),9.8%,-4.7%,1.7%,-2.7%,?,?
COc1ccc(Nc2nc(N3CCCC3)c3ccccc3n2)cc1,-83.2%,3.26µM*,2.59µM*,28.2µM*,?,?
CCOc1ccc(NC(=O)Nc2nnc(N3CCCCC3C)s2)cc1 (configuration not stated),4.0%,23.1µM*,23.1µM*,.,-15.4%,.
COc1ccc(/C(C)=N/NC(=S)NCCc2ccccc2)c(O)c1,-24.0%,0.581µM*,0.651µM*,-34.0%,?,i
COc1ccc(-c2csc(N(CC3CCCO3)C(=O)c3cccs3)n2)cc1 (configuration not stated),3.6%,?,11.6µM*,-22.4%,-6.3%,i
CCCNC(=O)C(Cc1ccccc1F)NC(=O)c1ccccn1 (configuration not stated),-9.9%,-11.0%,-2.9%,4.2%,5.0%,i
SMILES,HepG2 tox,DT40 TDP1 no CPT,TDP1 cell CPT,ATXN2 expr inh,TGFb SMAD3 inh,S2 tox
CC(C)NC(=O)c1cc(C2CCCCN2S(=O)(=O)c2ccc(C#N)cc2)on1 (configuration not stated),13.2%,-23.7%,-5.3%,10.0%,42.0%,i
CCc1nnc(NC(=O)c2ccc(S(=O)(=O)N3CCc4ccccc4C3)cc2)s1,8.3%,?,?,2.4%,0.9%,i
Cc1ccc(S(=O)(=O)N2CCN(c3ccnc4cc(Cl)ccc34)CC2)cc1C,3.1%,?,?,-33.3%,?,i
CCOc1ccc(NC(=O)Cn2c(=O)n(Cc3ccc(C(=O)NCc4ccc(C)cc4)cc3)c(=O)c3ccccc32)cc1,7.3%,14.6µM*,16.4µM*,8.5%,3.4%,i
COc1cc(C(=O)Nc2cc(S(=O)(=O)N3CCOCC3)ccc2N2CCOCC2)cc(OC)c1C,-0.7%,?,?,.,14.9%,i
CCSc1nc2c(c(=O)n1Cc1ccccc1)SC(C)C2 (configuration not stated),-24.7%,?,11.6µM*,-11.3%,?,i
COc1cccc(CNC(=O)Cc2c(C)c3cc4c(C)coc4cc3oc2=O)c1,-3.1%,?,?,.,-21.8%,.
CCOC(=O)[C@]12CCC=C1N(Cc1ccco1)C(=O)[C@H](CC(=O)NCc1ccccc1)C2,.,-12.9%,-5.1%,10.1%,.,i
N#Cc1ccc(NC(=O)Cn2cnc(S(=O)(=O)N3CCCC3)c2)cc1,-6.8%,21.1%,-6.2%,-0.4%,-7.9%,i
CCOC(=O)N1CCN(C(=O)CSCC(=O)Nc2nc(-c3ccc(Cl)s3)cs2)CC1,-36.2%,18.4µM*,14.6µM*,2.0%,-8.5%,i
O=C(c1ccc(CN2CCc3ccccc3C2)cc1)N1CCc2ccccc2C1,1.9%,?,?,-5.0%,14.8%,i
COC(=O)c1c(NC(=O)COC(=O)[C@@H](NS(=O)(=O)c2cccc(Cl)c2)C(C)C)sc2c1CCC2,4.0%,?,?,5.4%,?,i
